Measurements as given in PubChem BioAssay AID1159580 (chemical genetic matrix, 2015).
“And” between values parts separate entries of the source, which are not always exact repeats. Identical values can stand only once. The whole screen tested about 5,500 compounds, of which about 2,000 (36%) were called active. About 18% were inconclusive and are not listed. Rule as the data show it: active = normalized growth mostly below about 0.91 (no sharp cut-off); inconclusive = no clear call, values can overlap the other calls; inactive = mostly above about 0.92. This is one part of the list.

Assay: chemical genetic growth profiling, strain panel (AID 1159580);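 also: tested at 20 µM; growth read once vehicle control cultures reached saturation at 30 °C; 1 = growth at the plate median or of vehicle wells; lower values mean less growth of the strain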
Settings: S. cerevisiae deletion strains, growth OD

Measured: normalized growth

CCCCNC(=O)NS(=O)(=O)c1ccc(C)cc1
inactive: locus YAL013W, strain DEP1, active compounds read low 0.995 | locus YAL021C, strain ccr4, active compounds read low 1.02 | locus YAL026C, strain drs2, active compounds read low 1.01 | locus YAL030W, strain snc1, active compounds read low 1.02 | locus YAL040C, strain CLN3, active compounds read low 0.997 | locus YBL061C, strain skt5, active compounds read low 1.01 | locus YBR009C, strain hhf1, active compounds read low 0.973 | locus YBR021W, strain FUR4, active compounds read low 1.01 | locus YBR023C, strain chs3, active compounds read low 1.02 | locus YBR171W, strain sec66, active compounds read low 1.01 | locus YBR229C, strain ROT2, active compounds read low 0.993 | locus YBR231C, strain swc5, active compounds read low 1.01 | locus YBR279W, strain paf1, active compounds read low 0.995 | locus YCL011C, strain gbp2, active compounds read low 1 | locus YCL016C, strain dcc1, active compounds read low 0.993 | locus YCL029C, strain bik1, active compounds read low 0.979 | locus YCL061C, strain MRC1 (second series), active compounds read low 1 | locus YCL061C, strain MRC1, active compounds read low 1.01 | locus YCL069W, strain vba3, active compounds read low 1.02 | locus YCR088W, strain abp1, active compounds read low 1.02 | locus YDL005C, strain med2, active compounds read low 1.01 | locus YDL035C, strain GPR1, active compounds read low 0.989 | locus YDL040C, strain nat1, active compounds read low 1.01 | locus YDL074C, strain BRE1, active compounds read low 1.02 | locus YDL101C, strain DUN1, active compounds read low 1.01 | locus YDL134C, strain PPH21, active compounds read low 1 | locus YDL185W, strain tfp1, active compounds read low 0.953 | locus YDL192W, strain arf1, active compounds read low 0.97 | locus YDR001C, strain nth1, active compounds read low 1.02 | locus YDR069C, strain doa4, active compounds read low 1.02 | locus YDR101C, strain arx1, active compounds read low 0.994 | locus YDR137W, strain rgp1, active compounds read low 0.978 | locus YDR159W, strain sac3, active compounds read low 0.93 | locus YDR162C, strain NBP2, active compounds read low 0.974 | locus YDR195W, strain ref2 1.01 | locus YDR297W, strain sur2, active compounds read low 1.01 | locus YDR318W, strain mcm21, active compounds read low 0.978 | locus YDR334W, strain swr1, active compounds read low 1.01 | locus YDR335W, strain msn5, active compounds read low 1.01 | locus YDR363W, strain ESC2, active compounds read low 1.01 | locus YDR388W, active compounds read low 0.974 | locus YDR392W, strain spt3, active compounds read low 0.927 | locus YDR502C, strain sam2, active compounds read low 0.985 | locus YEL003W, strain gim4, active compounds read low 1.02 | locus YEL037C, strain rad23, active compounds read low 1.01 | locus YEL061C, strain CIN8 (second series), active compounds read low 1.01 | locus YEL061C, strain CIN8, active compounds read low 0.99 | locus YER002W, strain NOP16, active compounds read low 1 | locus YER015W, strain faa2, active compounds read low 1.01 | locus YER016W, strain bim1, active compounds read low 0.988 | locus YER110C, active compounds read low 0.982 | locus YER111C, strain swi4, active compounds read low 1.02 | locus YER155C, strain BEM2 (second series), active compounds read low 1.04 | locus YER155C, strain BEM2, active compounds read low 0.985 | locus YER167W, strain BCK2, active compounds read low 0.994 | locus YFR010W, strain ubp6, active compounds read low 1.02 | locus YGL078C, strain dbp3, active compounds read low 0.989 | locus YGL086W, strain mad1, active compounds read low 1 | locus YGL167C, strain pmr1, active compounds read low 1.01 | locus YGL173C, strain kem1, active compounds read low 1.03 | locus YGL227W, strain vid30, active compounds read low 1.01 | locus YGL240W, strain doc1, active compounds read low 1.01 | locus YGL248W, strain PDE1, active compounds read low 1 | locus YGL253W, strain hxk2, active compounds read low 1 | locus YGR078C, strain PAC10, active compounds read low 1.01 | locus YGR135W, strain pre9, active compounds read low 0.986 | locus YGR252W, strain gcn5, active compounds read low 1.21 | locus YHR013C, strain ard1, active compounds read low 0.992 | locus YHR027C, strain rpn1, active compounds read low 1 | locus YHR030C, strain SLT2, active compounds read low 0.99 and 0.938 | locus YHR079C, strain IRE1 (second series), active compounds read low 0.98 | locus YHR079C, strain IRE1, active compounds read low 0.964 | locus YHR094C, strain hxt1, active compounds read low 0.979 | locus YHR129C, strain ARP1, active compounds read low 0.996 | locus YHR142W, strain chs7, active compounds read low 1.02 | locus YHR200W, strain rpn10, active compounds read low 0.985 | locus YIL066C, strain RNR3, active compounds read low 0.988 | locus YIL073C, strain SPO22, active compounds read low 0.831 | locus YIL125W, strain kgd1, active compounds read low 0.962 | locus YIR030C, strain dcg1, active compounds read low 0.982 | locus YJL092W, strain hpr5, active compounds read low 1.01 | locus YJL095W, strain BCK1 (second series), active compounds read low 1.02 | locus YJL095W, strain BCK1, active compounds read low 1.01 and 0.954 | locus YJL115W, strain asf1, active compounds read low 1 | locus YJL129C, strain trk1, active compounds read low 1.01 | locus YJL134W, strain LCB3, active compounds read low 0.99 | locus YJL154C, strain vps35, active compounds read low 1.01 | locus YJL164C, strain tpk1, active compounds read low 1 | locus YJL166W, strain qcr8, active compounds read low 1.02 | locus YJL168C, strain set2, active compounds read low 0.981 | locus YJL187C, strain SWE1 (second series), active compounds read low 0.982 | locus YJL187C, strain SWE1, active compounds read low 1.02 | locus YJR043C, strain POL32, active compounds read low 1.02 | locus YJR066W, strain TOR1, active compounds read low 0.92
